Reference: PubChem BioAssay (NCATS)
Results filed as inconclusive are left out. Activity calls are given as the source filed them. The call rests on the fitted dose curve; in most records, active means well fitted curve in either direction with a large enough effect (not every such curve was filed as active); inconclusive means small, poorly fitted or top-dose-only effect, or another doubt; inactive means flat fitted curve, though single readings scatter.

What follows are compounds tested against Mitogen-activated protein kinase 10 (Mus musculus) (UniProt Q61831) (assay: JNK3 AlphaScreen Assay (AID 530;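 further: kinase came from lysate of stimulated human HepG2 cells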)). Conditions: JNK3 lysate, c-Jun phosphorylation; series mostly up to 57.1 µM.
Method in brief: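 Biotinylated GST-cJun(1-79) served as substrate for JNK3 in HepG2 lysates stimulated with IL-1beta and TNF-alpha. ATP was 10 uM final, pH 7.6. Ser73 phosphorylation was quantified by AlphaScreen (680 nm excitation).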

outcome, inactive:
COC(=O)[C@@]1(Cc2ccc(OC)cc2)[C@H]2c3cc(C(=O)N(C)C)n(Cc4ccccn4)c3C[C@H]2CN1C(=O)c1ccccc1, COC(=O)[C@@]1(Cc2ccc(F)cc2)[C@H]2c3cc(C(=O)N(C)C)n(CCc4ccc(OC)c(Br)c4)c3C[C@H]2CN1C(=O)c1ccccc1, COC(=O)[C@@]1(Cc2ccccc2)[C@H]2c3cc(C(=O)N(C)C)n(Cc4ccc(S(C)(=O)=O)cc4)c3C[C@H]2CN1C(=O)c1ccccc1, COC(=O)[C@@]1(Cc2ccc(OC)cc2)[C@H]2c3cc(C(=O)N4CCCC4)n(CCF)c3C[C@H]2CN1C(=O)c1ccccc1, COC(=O)[C@@]1(Cc2ccc(F)cc2)[C@H]2c3cc(C(=O)N(C)C)n(CCO)c3C[C@H]2CN1C(=O)c1ccccc1, COC(=O)[C@@]1(Cc2ccc(F)cc2)[C@H]2c3cc(C(=O)N4CCCC4)n(Cc4ccc(C(F)(F)F)nc4)c3C[C@H]2CN1C(=O)c1ccccc1, COC(=O)[C@@]1(Cc2ccc(F)cc2)[C@H]2c3cc(C(=O)N4CCCC4)n(Cc4cc(C)n(C)n4)c3C[C@H]2CN1C(=O)c1ccccc1, COc1ccc(CNC(=O)[C@H]2C[C@@H]2[C@H](NP(=O)(c2ccccc2)c2ccccc2)c2ccccc2)cc1OC, COC(=O)[C@@]1(Cc2ccccc2)[C@H]2c3cc(C(=O)N(C)C)n(CCO)c3C[C@H]2CN1C(=O)c1ccccc1, COC(=O)[C@@]1(Cc2ccc(F)cc2)[C@H]2c3cc(C(=O)N4CCCC4)n(CC4CC4)c3C[C@H]2CN1C(=O)c1ccccc1, O=C(NCc1ccccn1)[C@@H]1C[C@H]1[C@@H](NP(=O)(c1ccccc1)c1ccccc1)c1ccccc1, O=C(NCC1CC1)[C@@H]1C[C@H]1[C@@H](NP(=O)(c1ccccc1)c1ccccc1)c1ccccc1, COC(=O)[C@@]1(Cc2ccc(OC)cc2)[C@H]2c3cc(C(=O)N4CCCC4)n(Cc4ccccn4)c3C[C@H]2CN1C(=O)c1ccccc1, COC(=O)[C@@]1(Cc2ccc(OC)cc2)[C@H]2c3cc(C(=O)N(C)C)n(Cc4ccc(OC)c(OC)c4)c3C[C@H]2CN1C(=O)c1ccccc1, COC(=O)[C@@]1(Cc2ccc(F)cc2)[C@H]2c3cc(C(=O)N4CCCC4)n(CCSCCO)c3C[C@H]2CN1C(=O)c1ccccc1, C[C@@H](C(=O)NCc1ccccc1)[C@@H]1C[C@@]1(C)[C@@H](NC(=O)OCc1ccccc1)c1ccccc1, COC(=O)[C@@]1(Cc2ccc(F)cc2)[C@H]2c3cc(C(=O)N(C)C)n(Cc4cc(C)n(C)n4)c3C[C@H]2CN1C(=O)c1ccccc1, Cc1cc(CNC(=O)[C@H](C)[C@@H]2C[C@@]2(C)[C@@H](NC(=O)OCc2ccccc2)c2ccccc2)nn1C, COC(=O)[C@@]1(Cc2ccc(F)cc2)[C@H]2c3cc(C(=O)N(C)C)n(Cc4ccc(O)c(OC)c4)c3C[C@H]2CN1C(=O)c1ccccc1, Cc1ccc(CNC(=O)[C@H](C)[C@H]2C[C@]2(C)[C@H](NC(=O)OCc2ccccc2)c2ccccc2)o1, COC(=O)[C@@]1(Cc2ccc(OC)cc2)[C@H]2c3cc(C(=O)N(C)C)n(Cc4c(CO)[nH]cc(C)c4=O)c3C[C@H]2CN1C(=O)c1ccccc1, COC(=O)[C@@]1(Cc2ccc(OC)cc2)[C@H]2c3cc(C(=O)N(C)C)n(Cc4cc(F)c(F)c(F)c4)c3C[C@H]2CN1C(=O)c1ccccc1, COC(=O)[C@@]1(Cc2ccc(OC)cc2)[C@H]2c3cc(C(=O)N(C)C)n(Cc4ccc(Cl)c(C(F)(F)F)c4)c3C[C@H]2CN1C(=O)c1ccccc1, C[C@@H](C(=O)NCC1CC1)[C@@H]1C[C@@]1(C)[C@@H](NC(=O)OCc1ccccc1)c1ccccc1, COC(=O)[C@@]1(Cc2ccccc2)[C@H]2c3cc(C(=O)N4CCCC4)[nH]c3C[C@H]2CN1C(=O)c1ccccc1, COC(=O)[C@@]1(Cc2ccc(F)cc2)[C@H]2c3cc(C(=O)N4CCCC4)n(Cc4cc(F)cc5c4OCOC5)c3C[C@H]2CN1C(=O)c1ccccc1, COC(=O)[C@@]1(Cc2ccccc2)[C@H]2c3cc(C(=O)N(C)C)n(CCF)c3C[C@H]2CN1C(=O)c1ccccc1, COC(=O)[C@@H]1C[C@H]1[C@@H](NS(=O)(=O)c1ccccc1)c1ccccc1, COC(=O)[C@@]1(Cc2ccc(F)cc2)[C@H]2c3cc(C(=O)N(C)C)n(CCc4ccc(O)c(O)c4)c3C[C@H]2CN1C(=O)c1ccccc1, COC(=O)[C@@]1(Cc2ccc(F)cc2)[C@H]2c3cc(C(=O)N(C)C)n(CCF)c3C[C@H]2CN1C(=O)c1ccccc1, C[C@@H](C(=O)NCC1CC1)[C@H]1C[C@]1(C)[C@H](NC(=O)OCc1ccccc1)c1ccccc1, COC(=O)[C@@]1(Cc2ccc(F)cc2)[C@H]2c3cc(C(=O)N(C)C)n(CCN4CCOCC4)c3C[C@H]2CN1C(=O)c1ccccc1, COC(=O)[C@@]1(Cc2ccc(OC)cc2)[C@H]2c3cc(C(=O)N(C)C)n(CCc4ccccn4)c3C[C@H]2CN1C(=O)c1ccccc1, COC(=O)[C@@]1(Cc2ccccc2)[C@H]2c3cc(C(=O)N(C)C)n(Cc4c(CO)[nH]cc(C)c4=O)c3C[C@H]2CN1C(=O)c1ccccc1, COC(=O)[C@@]1(Cc2ccccc2)[C@H]2c3cc(C(=O)N(C)C)n(Cc4cc(F)c(F)c(F)c4)c3C[C@H]2CN1C(=O)c1ccccc1, CCC/C=C(\CCC)C(NC(=O)OCC(C)C)c1ccccc1 (stereo not given), COC(=O)[C@@]1(Cc2ccc(OC)cc2)[C@H]2c3cc(C(=O)N4CCCC4)n(Cc4ccsc4Br)c3C[C@H]2CN1C(=O)c1ccccc1, CCc1c2c(nc3ccccc13)OC(C)C2 (stereo not given), COC(=O)[C@@]1(Cc2ccc(OC)cc2)[C@H]2c3cc(C(=O)N(C)C)n(Cc4nc5ccccc5[nH]4)c3C[C@H]2CN1C(=O)c1ccccc1, C[C@@H](C(=O)N[C@@H](CO)Cc1ccccc1)[C@@H]1C[C@@]1(C)[C@@H](NC(=O)OCc1ccccc1)c1ccccc1
